Results as given in ChEMBL document CHEMBL3988442, “University of Dundee, Small-Polar-MMV Screening Library” (2021).
Among all 69,000 compounds or so, about 1,000 (1.4%) showed an effect of 50% or more. The full list was thinned out, with strong results kept by preference.

System: Leishmania donovani
Assay: Leishmania intramacrophage assay
Assay type: functional, organism-based
Set-up: scale not given: in the data most compounds retested in dose-response had high values

CC1(C)CN(C(CNS(C)(=O)=O)c2ccc(Cl)cc2)CCO1 (stereo not drawn)
Percent Effect (30.3 µM, […]): 30.45%

O=C(Cc1ccc(F)cc1)N1CCn2c(Cn3cncn3)cnc2C1
Percent Effect (30.3 µM, […]): 5.226%

CCc1nc2n(n1)CC(NCc1nc(-c3ccccn3)no1)CC2 (stereo not drawn)
Percent Effect (30 µM): -15.89%

Cc1nccn1CC1CCCN(C(=O)Cc2ccsc2)C1 (stereo not drawn)
Percent Effect (30.3 µM, […]): 72.54%

Cc1noc(C)c1CC(=O)N1CCCC(Cn2ccnc2C)C1 (stereo not drawn)
Percent Effect (30.3 µM, […]): 14.7%

CC(=O)N1CC(C(=O)N2CCCC(Cn3ccnc3C)C2)C1 (stereo not drawn)
Percent Effect (30.3 µM, […]): 46.71%

COc1ccc(CN2CCN(S(=O)(=O)c3cc(C(=O)O)cs3)CC2)cc1
Percent Effect (30.3 µM, […]): 15%

Cn1cc(C(=O)N2CC[C@@H]3[C@@H]2CCN3c2ccccn2)cn1
Percent Effect (30.3 µM, […]): 28.1%

CC(=O)NCCCOc1c(C)cccc1Cl
Percent Effect (30.3 µM, […]): 16.58%

Cc1ccc(C(=O)N2CCC3(CCC(=O)N(CCN(C)C)C3)CC2)nc1
Percent Effect (30.3 µM, […]): 0.8363%

CCN1CCCC1Cn1ccc2ccc(C(=O)OC)cc2c1=O (stereo not drawn)
Percent Effect (30.3 µM, […]): -29.19%

CCc1ccc2nc(NCCCN(CCO)CCO)cc(C)c2c1
Percent Effect (30.3 µM, […]): 97.87%

CCc1ccc2nc(NCCOCCO)cc(C)c2c1
Percent Effect (30.3 µM, […]): 19.28%

CCc1ccc2nc(NCC(O)CO)cc(C)c2c1 (stereo not drawn)
Percent Effect (30.3 µM, […]): 21.82%

CCc1ccc(CN2Cc3nccn3CC(Cn3cncn3)C2)o1.O=C(O)C(F)(F)F (stereo not drawn)
Percent Effect (30.3 µM, […]): 27.46%

COc1cccc(COCC(=O)N2CCC(CC(N)=O)CC2)c1
Percent Effect (30 µM, 30.03 µM): -26.96%

Cc1c(C)n(-c2ccccn2)c2nc3c(c(N)c12)CCCCC3
Percent Effect (30.3 µM, […]): 70.72%

Cc1c(C)n(Cc2ccccn2)c2nc3c(c(N)c12)CCCCCC3
Percent Effect (30.3 µM, […]): 8.308%

Cc1c(C)n(-c2ccccn2)c2nc3c(c(N)c12)CCCC3
Percent Effect (30 µM, 30.03 µM): 43.5%

CC1CN(C)c2ccccc2CN1C(=O)c1ccc[nH]1 (stereo not drawn)
Percent Effect (30 µM, 30.03 µM): 18.04%

COCCn1cnc2ccc(NC(=O)c3ccc(OC)cc3)cc2c1=O
Percent Effect (30.3 µM, […]): 23.03%

Cn1ccnc1COc1ccc(COC(=O)C2CCCO2)cc1 (stereo not drawn)
Percent Effect (30.3 µM, […]): -0.4672%

Cc1c(CC(C#N)C(=O)Nc2cccc(O)c2)cnn1C (stereo not drawn)
Percent Effect (30.3 µM, […]): -22.11%

COc1ccc(Cl)cc1NC(=O)CN1CCc2nc(NC(C)=O)sc2C1
Percent Effect (30.3 µM, […]): -8.893%

COc1ccc(Cl)cc1NC(=O)N1CCc2nc(NC(C)=O)sc2C1
Percent Effect (30.3 µM, […]): 55.24%

COC(=O)Nc1nc2c(s1)CN(C(=O)NCc1cccs1)CC2
Percent Effect (30.3 µM, […]): -0.9773%

Cn1ccnc1CN1CCCN(C(=O)c2ccc(O)nc2)CC1
Percent Effect (30 µM): 25.73%

Cc1nc2sccn2c1CN(CCCN(C)C)Cc1ccco1.O=C(O)CC(O)(CC(=O)O)C(=O)O
Percent Effect (30.3 µM, […]): 41.01%

CC[C@@]1(O)CCN(C(=O)CCc2cnn(C)c2)C[C@H]1O
Percent Effect (30.3 µM, […]): 28.56%

COc1ccc(C(C)NCc2nnc(C)s2)cc1F (stereo not drawn)
Percent Effect (30.3 µM, […]): 13.85%

COc1ccc(C(C)NCCC(N)=O)cc1F (stereo not drawn)
Percent Effect (30.3 µM, […]): 52.68%

COc1ccc(C(C)NCCc2ccc(NC(C)=O)cc2)cc1F (stereo not drawn)
Percent Effect (30.3 µM, […]): 23.19%

CCSc1cc(C(=O)NCCc2nnc(-c3ccco3)[nH]2)ccn1
Percent Effect (30.3 µM, […]): -0.0887%

CN(CCn1nc2ccccn2c1=O)CC(=O)N(C)C1CCCCC1
Percent Effect (30.3 µM, […]): 4.76%

Cc1nc(N2CCCC2)ncc1-c1cc(O)nc(N2CCCCC2)n1
Percent Effect (30.3 µM, […]): -14.51%

Cc1nc(N2CCCC2)ncc1-c1cc(O)nc(N2CCN(C)CC2)n1
Percent Effect (30.3 µM, […]): 59.07%

Cc1nc(N2CCCC2)ncc1-c1cc(O)nc(N2CCCC2)n1
Percent Effect (30 µM, 30.03 µM): 15.83%

CCCS(=O)(=O)NC(=O)c1sc(C2CCCC2)nc1C
Percent Effect (30.3 µM, […]): 11.93%

COCCNC(=O)C[C@@H]1COC[C@H]2CN(C(=O)COC)C[C@@H]12
Percent Effect (30.3 µM, […]): 51.2%

COCCNC(=O)C[C@@H]1COC[C@H]2CN(C(=O)c3cnccn3)C[C@@H]12
Percent Effect (30 µM, 30.03 µM): 9.909%

COCCNC(=O)C[C@@H]1COC[C@H]2CN(C(=O)C3CCOCC3)C[C@@H]12
Percent Effect (30.3 µM, […]): 11.97%

COC(=O)C(c1ccccc1)N(C)C(=O)c1ccnc(C)n1 (stereo not drawn)
Percent Effect (30 µM): 22.67%

Cc1ccccc1-n1ccc2nc(N3CCCC3)ncc2c1=O
Percent Effect (30.3 µM, […]): 13.99%

CS(=O)(=O)CC(=O)N(CCN1CCOCC1)Cc1ccco1
Percent Effect (30.3 µM, […]): -78.1%

Cc1ccc2c(c1)C1(CCNCC1)CC2N1CCOCC1 (stereo not drawn)
Percent Effect (30.3 µM, […]): 11.46%

COCCN1CCC2(CC1)CC(NC(=O)CC1CC1)c1ccccc1O2.O=C(O)C(F)(F)F (stereo not drawn)
Percent Effect (30.3 µM, […]): -12.69%

Cc1ccc2c(c1)C(N1CCOCC1)CC21CCNCC1 (stereo not drawn)
Percent Effect (30.3 µM, […]): 55.92%

COCC(=O)NC1CC2(CCN(CCO)CC2)c2ccccc21.O=C(O)C(F)(F)F (stereo not drawn)
Percent Effect (30.3 µM, […]): 8.463%

COCCN1CCC2(CC1)CC(NC(=O)CN(C)C)c1ccccc1O2.O=C(O)C(F)(F)F.O=C(O)C(F)(F)F (stereo not drawn)
Percent Effect (30.3 µM, […]): 52.21%

CCC(=O)N1CCC2(CC1)CC(N1CCOCC1)c1cc(C)ccc12.O=C(O)C(F)(F)F (stereo not drawn)
Percent Effect (30.3 µM, […]): 12%

Cn1cncc1CNC1CC2(CCN(CC3CC3)CC2)c2ccccc21.O=C(O)C(F)(F)F.O=C(O)C(F)(F)F (stereo not drawn)
Percent Effect (30.3 µM, […]): 22.11%

COCCN1CCC2(CC1)CC(NCc1cncn1C)c1ccccc12.O=C(O)C(F)(F)F.O=C(O)C(F)(F)F (stereo not drawn)
Percent Effect (30.3 µM, […]): 17.77%

COCCN1CCC2(CC1)CC(NC(=O)COC)c1ccccc1O2.O=C(O)C(F)(F)F (stereo not drawn)
Percent Effect (30.3 µM, […]): 15.07%

Cc1ccc(CNC2CC3(CCN(CCO)CC3)c3ccccc32)s1.O=C(O)C(F)(F)F.O=C(O)C(F)(F)F (stereo not drawn)
Percent Effect (30.3 µM, […]): 81.48%

Cc1cccc(CNC2CC3(CCN(CCO)CC3)c3ccccc32)n1.O=C(O)C(F)(F)F.O=C(O)C(F)(F)F (stereo not drawn)
Percent Effect (30.3 µM, […]): 9.361%

COCCN1CCC2(CC1)CC(NCc1ccc(C)s1)c1ccccc12.O=C(O)C(F)(F)F.O=C(O)C(F)(F)F (stereo not drawn)
Percent Effect (30.3 µM, […]): 59.95%

CCn1nccc1CNC(=O)C1CCCO1 (stereo not drawn)
Percent Effect (30.3 µM, […]): 2.08%

CNc1oc(-c2ccc(OC)c(S(=O)(=O)N3CCCC3)c2)nc1C#N
Percent Effect (30.3 µM, […]): 16.63%

CC(=O)N1CCC2(CC1)CC(NS(C)(=O)=O)c1ccccc1O2 (stereo not drawn)
Percent Effect (30.3 µM, […]): 6.966%

O=C(NCc1cccs1)c1nc2c(o1)CN(c1ncccn1)C2
Percent Effect (30.3 µM, […]): 27.75%

CCn1c(CC2CCN(C(=O)c3ccnn3C)CC2)n[nH]c1=O
Percent Effect (30.3 µM, […]): 15.21%

Cc1csc(CNC(=O)NCC(O)c2cccc(Cl)c2)n1 (stereo not drawn)
Percent Effect (30 µM, 30.03 µM): 17.1%

CCCN(C(=O)c1csnn1)C1CCCN(Cc2ccccc2)C1 (stereo not drawn)
Percent Effect (30.3 µM, […]): 11.65%

COCCN1CCC2(CC1)CC(N1CCOCC1)c1ccc(C)cc12.O=C(O)C(F)(F)F.O=C(O)C(F)(F)F (stereo not drawn)
Percent Effect (30.3 µM, […]): 56.38%

COCCN1CCC2(CC1)CC(N1CCOCC1)c1cc(C)ccc12.O=C(O)C(F)(F)F.O=C(O)C(F)(F)F (stereo not drawn)
Percent Effect (30.3 µM, […]): 13.44%

CC(=O)N1CCC2(CC1)CC(N1CCOCC1)c1ccc(C)cc12.O=C(O)C(F)(F)F (stereo not drawn)
Percent Effect (30.3 µM, […]): 29.16%

COc1ccc(C(=O)Nc2c(C(=O)N(C)C)nn(C)c2C)cc1
Percent Effect (30.3 µM, […]): 25.81%

O=C1CC(c2ccsc2)c2snc(C(=O)O)c2N1 (stereo not drawn)
Percent Effect (30.3 µM, […]): 9.625%

Cc1ccc(-c2nnc(SCC(=O)O)n2-c2ccc(C)cc2)cc1
Percent Effect (30 µM, 30.03 µM): 5.804%

CNc1nc(C)cc(NC2CCCN(C3Cc4ccccc4C3)C2)n1 (stereo not drawn)
Percent Effect (30.3 µM, […]): 58.16%

Cc1ccc(NC2CCCN(C3Cc4ccccc4C3)C2)nn1 (stereo not drawn)
Percent Effect (30.3 µM, […]): 23.72%

CNc1cc(C)nc(NC2CCCN(C3Cc4ccccc4C3)C2)n1 (stereo not drawn)
Percent Effect (30.3 µM, […]): 32.54%

CN1CCN(C2CCN(Cc3nnc(C(C)(C)C)o3)CC2)C1=O
Percent Effect (30 µM): 6.935%

COc1cc(CNCCc2nc(C)cs2)cc2c1OCCO2.Cl
Percent Effect (30 µM, 30.03 µM): 9.472%

COc1cccc(CN(C)C(C)c2ccco2)c1OCCn1ccnc1 (stereo not drawn)
Percent Effect (30.3 µM, […]): 23.12%

CCN(CC(=O)N(C)C)C(=O)c1ccc(-c2nc(C)cs2)cc1
Percent Effect (30.3 µM, […]): -16.68%

CCCN(CC(=O)N(C)C)C(=O)c1ccc(-c2nc(C)cs2)cc1
Percent Effect (30.3 µM, […]): 65.78%

CCCN(CC(=O)NC)C(=O)c1ccc(-c2nc(C)cs2)cc1
Percent Effect (30.3 µM, […]): 37%

Cc1cc(C2CCCN2Cc2cc(=O)n(C)c(=O)n2C)on1 (stereo not drawn)
Percent Effect (30 µM, 30.03 µM): -11.72%

COc1ccc(S(=O)(=O)NCCCc2nnc3nc(C)cc(C)n23)cc1
Percent Effect (30.3 µM, […]): 5.677%

CC(C)n1cnnc1SCCN(C)c1ccccc1
Percent Effect (30.3 µM, […]): -1.184%

COc1ccc(-c2cc3cccn(CC(=O)N4CCOCC4)c-3n2)cc1
Percent Effect (30.3 µM, […]): 23.65%

O=C(Cn1cccc2cc(-c3ccc(F)cc3)nc1-2)N1CCC(O)CC1
Percent Effect (30.3 µM, […]): 2.575%

CN(C)CCN(C)C(=O)Cn1cccc2cc(-c3ccc(F)cc3)nc1-2
Percent Effect (30.3 µM, […]): 78.9%

CC(C)(C)c1ncc2c(n1)CN(c1cc(NCCO)nc(N)n1)C2
Percent Effect (30.3 µM, […]): 34.79%

O=C(C1CC(=O)N(c2n[nH]c3cc(Br)ccc23)C1)N1CCOCC1 (stereo not drawn)
Percent Effect (30.3 µM, […]): -3.266%

CC(C)CCNC(=O)c1ccc(Cl)c(NS(C)(=O)=O)c1
Percent Effect (30.3 µM, […]): 6.444%

O=C(Cc1ccsc1)N1C[C@@H]2CN(Cc3ccoc3)CCO[C@@H]2C1.O=C(O)C(F)(F)F
Percent Effect (30 µM, 30.03 µM): 9.64%

COCCN(C)C(=O)c1ccc(OC)cc1O
Percent Effect (30 µM, 30.03 µM): -17.55%

COc1ccc(OCCN(C)C(=O)c2ccc(OC)cc2O)cc1
Percent Effect (30.3 µM, […]): 55.32%

COCCCNC(=O)CN(C)C(=O)c1ccc(OC)cc1O
Percent Effect (30 µM): 24.99%

CCN(C)C(=O)CN1CCC(c2cc(N3CCOCC3)nc(C)n2)CC1
Percent Effect (30.3 µM, […]): -1.668%

Nc1nc(O)cc(N2CCC(c3cc(Cc4ccccc4)n[nH]3)CC2)n1
Percent Effect (30.3 µM, […]): 4.937%

Cc1cc(CN2CCC(c3cc(Cc4ccccc4)n[nH]3)CC2)[nH]n1
Percent Effect (30.3 µM, […]): 26.02%

Nc1cc(N2CCC(c3cc(Cc4ccccc4)n[nH]3)CC2)ccn1
Percent Effect (30.3 µM, […]): 96.12%

Cc1ccc(N2CCC(c3cc(Cc4ccccc4)n[nH]3)CC2)nn1
Percent Effect (30.3 µM, […]): 15.09%

Nc1nccc(N2CCC(c3cc(Cc4ccccc4)n[nH]3)CC2)n1
Percent Effect (30.3 µM, […]): 63.85%

NC(=O)NCCC(=O)N1CCC(c2cc(Cc3ccccc3)n[nH]2)CC1
Percent Effect (30.3 µM, […]): -20.51%
